Measured values taken from PubChem BioAssay.
The source made the active and inactive calls.

What was measured:
[1] = compounds binding Alexa647 anti-His antibody – biochemical, small-molecule microarray, 635 nm fluorescence, artefact control for SMM control protein annotation, primary screen (AID 1128); conditions: higher = more signal;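 also: score merges feature fluorescence with signal-to-noise for each printed compound spot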
[2] = tested on: Human papillomavirus type 1a E7 protein (residues 1-88); assay: HPV1a E7 small-molecule binders, primary screen, biochemical, small-molecule microarray, residues 1-88, 635 nm (AID 1129); conditions: small-molecule microarray binding, fluorescence 635 nm; higher = more signal
[3] = target: Focal adhesion kinase 1 (Homo sapiens) (UniProt Q05397); assay: PTK2 protein binding on printed compound slides – biochemical, small-molecule microarray, 635/667 nm fluorescence, BSA, DTT, primary screen (AID 1130); conditions: 635 nm fluorescence, higher = more signal;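 also: composite of spot emission at 667 nm and signal to noise over triplicate slides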
[4] = tested on: Fibrinogen (Alexa647-labelled); assay: Alexa647-fibrinogen binding to printed small molecules – biochemical, small-molecule microarray, 635/667 nm fluorescence, artefact control for SMM control-protein annotation, profiling panel (AID 1131); conditions: fibrinogen-A647 binding fluorescence, higher = more signal;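 also: z-score merges 667 nm fluorescence with per-spot signal-to-noise over triplicate slides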
[5] = target: Follistatin (Homo sapiens) (UniProt P19883); assay: FST protein binding to printed compounds – biochemical, small-molecule microarray, 635/667 nm fluorescence, primary screen (AID 1132); conditions: 635 nm fluorescence, higher = more signal
[6] = target: Fibroblast growth factor 2 (Homo sapiens) (UniProt P09038); assay: basic fibroblast growth factor binding to printed compounds – biochemical, small-molecule microarray, 635/667 nm fluorescence, primary screen (AID 1133); conditions: FGF2, fluorescence 635/667, higher = more signal
[7] = JC-1 mitochondrial potential readout, lung cancer cells – cell-based, A549, JC-1 fluorescence, basal, 24 h, 100 nL, profiling panel (AID 1138); conditions: higher = more signal;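 also: A549 lung adenocarcinoma cells under basal conditions with no added stimulus; test concentration not given here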
[8] = tested on: Lefty1; assay: Lefty1 protein binding to printed compounds – biochemical, small-molecule microarray, 635/667 nm fluorescence, primary screen (AID 1139); conditions: fluorescence 635/667, higher = more signal
[9] = tested on: wheat germ agglutinin (Triticum aestivum), Alexa647-labelled; assay: Alexa647-WGA lectin binding to printed small molecules – biochemical, small-molecule microarray, 635/667 nm fluorescence, artefact control for SMM control-protein annotation, profiling panel (AID 1140); conditions: WGA-A647 binding, 635 nm fluorescence, higher = more signal;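 also: score merges 667 nm feature emission with signal to noise over triplicate slides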
[10] = target: Luciferin 4-monooxygenase (Photinus pyralis) (UniProt P08659); assay: inhibition of purified Photinus pyralis luciferase – biochemical, luminescence, purified enzyme, 2006 set, primary screen (AID 1141); conditions: purified firefly luciferase, SteadyGlo luminescence, 30 min; higher = more signal, called active from +8 up or from −8 down;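 also: cell-free assay with purified firefly luciferase at 100 ng per well in PBS; test concentration not given here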
Luciferin 4-monooxygenase (Photinus pyralis), sequence (P08659 whole entry, looked up): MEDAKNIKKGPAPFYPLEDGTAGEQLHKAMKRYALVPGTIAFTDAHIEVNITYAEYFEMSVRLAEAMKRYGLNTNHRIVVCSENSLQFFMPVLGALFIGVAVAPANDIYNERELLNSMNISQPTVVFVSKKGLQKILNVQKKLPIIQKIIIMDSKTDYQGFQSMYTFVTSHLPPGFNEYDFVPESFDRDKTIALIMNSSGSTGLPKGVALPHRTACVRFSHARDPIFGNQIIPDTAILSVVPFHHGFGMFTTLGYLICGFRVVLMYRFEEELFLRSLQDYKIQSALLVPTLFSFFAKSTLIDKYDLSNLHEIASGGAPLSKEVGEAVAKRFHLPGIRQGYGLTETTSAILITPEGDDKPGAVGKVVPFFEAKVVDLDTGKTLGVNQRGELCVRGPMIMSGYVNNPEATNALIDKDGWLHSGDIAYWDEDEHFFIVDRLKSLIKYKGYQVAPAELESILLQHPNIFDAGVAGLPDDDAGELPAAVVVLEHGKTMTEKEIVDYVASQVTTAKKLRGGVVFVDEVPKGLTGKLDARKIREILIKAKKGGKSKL

Follistatin (Homo sapiens), sequence (P19883 whole entry, looked up): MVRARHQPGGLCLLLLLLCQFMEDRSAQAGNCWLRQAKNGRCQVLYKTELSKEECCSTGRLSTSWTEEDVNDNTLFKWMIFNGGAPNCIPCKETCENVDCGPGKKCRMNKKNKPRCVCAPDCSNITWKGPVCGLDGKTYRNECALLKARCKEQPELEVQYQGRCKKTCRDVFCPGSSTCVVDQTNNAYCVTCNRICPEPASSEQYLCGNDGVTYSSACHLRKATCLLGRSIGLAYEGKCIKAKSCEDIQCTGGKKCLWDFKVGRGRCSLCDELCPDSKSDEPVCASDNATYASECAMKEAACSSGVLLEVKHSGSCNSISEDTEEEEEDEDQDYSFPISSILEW
Fibroblast growth factor 2 (Homo sapiens), sequence (P09038 whole entry, looked up): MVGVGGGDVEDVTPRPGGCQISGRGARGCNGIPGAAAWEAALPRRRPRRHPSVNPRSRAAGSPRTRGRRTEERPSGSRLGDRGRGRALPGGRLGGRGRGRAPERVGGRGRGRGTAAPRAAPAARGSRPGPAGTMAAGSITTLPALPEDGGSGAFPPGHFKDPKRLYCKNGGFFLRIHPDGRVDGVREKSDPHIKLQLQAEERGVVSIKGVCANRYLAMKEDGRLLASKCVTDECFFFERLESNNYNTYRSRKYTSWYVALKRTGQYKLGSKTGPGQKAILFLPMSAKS
Focal adhesion kinase 1 (Homo sapiens), sequence (Q05397 whole entry, looked up): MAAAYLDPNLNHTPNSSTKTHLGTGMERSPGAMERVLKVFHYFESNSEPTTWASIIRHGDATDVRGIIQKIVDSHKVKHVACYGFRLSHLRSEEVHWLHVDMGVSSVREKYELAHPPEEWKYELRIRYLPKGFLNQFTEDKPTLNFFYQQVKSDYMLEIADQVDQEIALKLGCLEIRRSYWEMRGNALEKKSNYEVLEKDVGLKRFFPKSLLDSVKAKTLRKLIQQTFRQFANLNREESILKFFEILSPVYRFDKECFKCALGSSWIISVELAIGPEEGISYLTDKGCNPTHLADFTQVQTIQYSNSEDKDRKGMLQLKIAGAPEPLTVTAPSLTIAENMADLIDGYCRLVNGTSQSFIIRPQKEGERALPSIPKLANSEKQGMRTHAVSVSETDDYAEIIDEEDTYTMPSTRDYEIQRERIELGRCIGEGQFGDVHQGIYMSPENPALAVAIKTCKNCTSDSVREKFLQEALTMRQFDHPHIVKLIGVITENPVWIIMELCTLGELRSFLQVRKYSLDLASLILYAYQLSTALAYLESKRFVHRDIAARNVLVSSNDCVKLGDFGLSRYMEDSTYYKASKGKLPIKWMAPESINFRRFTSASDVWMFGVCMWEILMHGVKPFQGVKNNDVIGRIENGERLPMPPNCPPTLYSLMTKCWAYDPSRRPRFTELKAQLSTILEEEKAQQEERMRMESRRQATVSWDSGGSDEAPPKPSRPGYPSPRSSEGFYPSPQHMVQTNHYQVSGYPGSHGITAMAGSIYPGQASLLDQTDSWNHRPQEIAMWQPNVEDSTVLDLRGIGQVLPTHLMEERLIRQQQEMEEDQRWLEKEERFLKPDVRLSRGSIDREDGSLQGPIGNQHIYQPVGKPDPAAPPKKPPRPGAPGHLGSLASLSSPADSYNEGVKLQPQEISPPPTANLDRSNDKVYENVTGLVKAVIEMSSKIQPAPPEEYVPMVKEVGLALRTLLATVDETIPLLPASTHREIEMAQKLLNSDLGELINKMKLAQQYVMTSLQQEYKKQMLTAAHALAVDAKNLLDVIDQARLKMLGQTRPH

Row | SMILES | composite z-score [1] | composite z-score [2] | composite z-score [3] | composite z-score [4] | composite z-score [5] | composite z-score [6] | z-score [7] | composite z-score [8] | composite z-score [9] | z-score [10]
1 | O=C(NCc1ccccc1)[C@@]1(CCS(=O)(=O)c2ccccc2)N=C(c2ccc(OCCCO)cc2)O[C@H]1c1ccccc1 | 1.52 | 1.26 | 0.54 | 0.994 | 1.21 | -0.0657 | -0.346 | 0.116 | 1.1 | 0.548 (inactive)
2 | C[C@]1(C(=O)NC2CC2)c2ccccc2C(=O)N(Cc2cc(C(F)(F)F)cc(C(F)(F)F)c2)[C@H]1c1ccc(CO)cc1 | 1.86 | 1.11 | -0.0326 | 0.657 | 1.31 | 0.998 | 1.73 | 0.539 | 0.772 | -1.07 (inactive)
3 | [N-]=[N+]=Nc1ccccc1C[C@]1(C(=O)NCC(O)CO)N=C(c2ccc(OCCCO)cc2)O[C@H]1c1ccccc1N=[N+]=[N-] (stereo not given in full) | 1.58 | -0.212 | 0.0567 | 0.578 | -0.332 | -0.83 | 0.0494 | -0.435 | 0.543 | -3.26 (inactive)
4 | CC(C)c1ccc(NN2C(C(O)C(c3ccccc3)c3ccccc3)C=CC3C(=O)N(c4ccccc4)C(=O)C32)cc1 (stereo not given) | 0.49 | 1.2 | 0.496 | 0.975 | 1.13 | 0.388 | -1.24 | 0.343 | 0.919 | -0.78 (inactive)
5 | COCCOC(=O)N1C(=O)[C@@]2(c3ccccc31)[C@H](c1ccc(O)cc1)N1[C@H](c3ccccc3)[C@H](c3ccccc3)OC(=O)[C@H]1[C@@H]2C(=O)NC[C@H](O)c1ccccc1 | 2.08 | 1.2 | -0.0504 | 0.068 | 0.532 | -0.104 | -0.767 | 0.282 | 0.0324 | 0.733 (inactive)
6 | Cc1ccc(S[C@]2(C(=O)NC3CC3)CC(=O)N(C3Cc4ccccc4C3)[C@@H]2c2ccc(CO)cc2)cc1 | -0.172 | 0.445 | 0.0342 | -0.424 | -0.584 | -0.3 | 2.42 | -1.35 | -0.0705 | -1.28 (inactive)
7 | CC(C)C[C@@H]1NC(=O)[C@H]2C[C@@H](C(=O)NCCCCCCN)[C@@H](c3ccc(O)cc3)N2C1=O | 2.99 | -0.313 | 0.496 | 0.8 | 1.32 | 0.823 | -1.06 | 0.632 | 0.0592 | -0.288 (inactive)
8 | COCC(=C=CC[C@H](O)c1ccccc1OCCO)C[C@H](O)c1cc(Cl)cc(Cl)c1O | -0.058 | 0.914 | 0.469 | 0.974 | 0.888 | 1.59 | -0.54 | 0.685 | 0.351 | -1.28 (inactive)
9 | O=C1c2ccccc2[C@](Cc2ccccc2I)(C(=O)NC2CC2)[C@H](c2ccc(CO)cc2)N1C1CCCCC1 | 2.63 | 1.24 | 0.548 | 0.806 | 1.27 | 1.09 | 2.01 | 0.593 | 0.993 | -0.912 (inactive)
10 | COc1cc2c(cc1O)C(C1CC1)N(Cc1cc3c(cc1Br)OCO3)CC2 (stereo not given) | -1.4 | -0.603 | -0.629 | -0.736 | -0.774 | -0.746 | -0.721 | -1.01 | -0.503 | -0.0849 (inactive)
11 | C=C(CCCC)C(=O)CC[C@H](OC(C)=O)c1cccc(OCCO)c1 | -0.393 | -0.755 | 0.5 | -1.29 | -0.732 | -0.546 | -0.299 | -0.492 | -0.881 | 0.0336 (inactive)
12 | O=C1OCCC/C=C\[C@H]2OC34C=CCN(Cn5nnc6ccccc65)C(=O)[C@H]3N(CCCCCCO)C(=O)[C@@H]4C12 (stereo not given in full) | 0.919 | -0.776 | 0.326 | -2.01 | -0.686 | -1.58 | 1.05 | -0.394 | 0.727 | -0.254 (inactive)
13 | COc1ccc(CCNC(=O)[C@@H]2c3ccccc3C(=O)N(C3Cc4ccccc4C3)[C@H]2c2ccc(CO)cc2)cc1 | 1.12 | 0.655 | 1.02 | 0.92 | 0.25 | 0.0201 | 0.997 | -0.0376 | 0.645 | 0.672 (inactive)
14 | CCCCc1cn(C[C@H](Cc2ccccc2)NC(=O)N[C@H](CO)CCc2oc(C(C)=O)c(C(=O)OC)c2C(=O)OC)nn1 | 0.97 | 1.2 | 0.54 | 0.921 | 1.18 | 0.866 | -0.419 | 1.16 | 0.445 | 1.29 (inactive)
15 | COCCOC(=O)N1C(=O)[C@@]2(c3cc(C#CCCO)ccc31)[C@H](C(=O)N1CCN(c3ncccn3)CC1)[C@H]1C(=O)O[C@H](c3ccccc3)[C@H](c3ccccc3)N1[C@@H]2c1ccccc1OCCO | 0.475 | 1.23 | 0.868 | 0.972 | 1.35 | 0.821 | -0.778 | 0.828 | 1.04 | 1.23 (inactive)
16 | CCOC(=O)C[C@H]1[C@H](OC(=O)Cc2ccc3c(c2)OCO3)[C@@H](NC(=O)c2ccc(-c3ccccc3)cc2)c2cc(OCCCO)ccc2N1C(=O)c1ccc2ccccc2n1 | 0.0542 | 0.242 | 0.179 | 0.368 | 0.46 | -0.0919 | -0.728 | 0.278 | 0.132 | 0.74 (inactive)
17 | COC(=O)[C@@]1(Cc2ccc(OC)cc2)[C@H]2c3cc(C(=O)N4CCCC4)n(Cc4ccc(OC)c(OC)c4)c3C[C@H]2CN1C(=O)c1ccccc1 | 2.04 | 1.22 | 0.343 | 0.607 | 1.37 | 0.515 | 1.58 | 0.724 | 0.742 | 2.16 (inactive)
18 | Cc1ccc(S[C@]2(C(=O)NCCN3CCOCC3)CC(=O)N(Cc3ccccc3)[C@@H]2c2ccc(CO)cc2I)cc1 | 1.75 | -0.104 | 0.217 | -1.42 | -0.422 | -1.2 | 0.0777 | -1.08 | -0.592 | 0.4 (inactive)
19 | C=CCOC(=O)[C@H]1[C@@H]2C(=O)O[C@@H](c3ccccc3)[C@@H](c3ccccc3)N2[C@@H](c2ccc(OCCOC(=O)[C@H]3C[C@H]4C(=O)N5CCC[C@H]5C(=O)N4[C@H]3c3ccc(O)cc3)cc2)[C@]12C(=O)Nc1ccc(I)cc12 | 2.88 | 1.23 | -0.0378 | 0.396 | 1.47 | 1.6 | -0.87 | 1.54 | 1.66 | 0.269 (inactive)
20 | C=CCC(OC(C)=O)[C@@H]1[C@@H](N(Cc2ccc(-c3cccc(C(F)(F)F)c3)o2)C(=O)Cc2ccc(F)cc2)c2cc(OCCCO)ccc2N1C(=O)Cc1ccc(OC)cc1 (stereo not given in full) | -0.775 | -2.07 | -0.572 | -0.0256 | 0.346 | -0.308 | 0.812 | -0.0727 | 0.114 | 0.175 (inactive)
21 | COCCCNC(=O)[C@@]1(Cc2ccccc2N=[N+]=[N-])N=C(c2ccc(OCCCO)cc2)O[C@H]1c1ccccc1N=[N+]=[N-] | 1.73 | 1.22 | 0.912 | 0.849 | 1.25 | 0.836 | 0.332 | -0.0542 | 1.02 | -3.37 (inactive)
22 | O=C(NCc1ccccc1)[C@@]1(Cc2ccccc2)N=C(c2ccc(OCCCO)cc2)O[C@H]1c1ccccc1 | 1.47 | 1.22 | 0.45 | 0.866 | 0.368 | -0.352 | 0.164 | -0.872 | 1.05 | 0.712 (inactive)
23 | COc1ccc(NN2C(C(O)c3ccc([N+](=O)[O-])cc3)C=CC3C(=O)N(C4CCCCC4)C(=O)C32)cc1 (stereo not given) | 0.525 | 0.918 | 0.201 | 0.93 | 0.737 | -0.532 | 0.732 | 0.0274 | 1.13 | 0.939 (inactive)
24 | CCCCC=C[C@@H](NC(=O)Oc1cccc(C(F)(F)F)c1)c1ccccc1 | 0.291 | 1.21 | 0.0053 | 1.01 | 0.572 | 1.63 | -1.68 | -0.0322 | 1.15 | 1.52 (inactive)
25 | CN(C)CCCC[C@@H]1NC(=O)[C@H]2C[C@@H](C(=O)NCCCCCNC(=O)CS)[C@@H](c3cccc(OCCO)c3)N2C1=O | 1.32 | 0.866 | 0.688 | 0.44 | 1.41 | 1.69 | 0.446 | 1 | -0.0708 | -0.804 (inactive)
26 | CC1CC/C=C\[C@H]2OC34C=CCN(Cn5nnc6ccccc65)C(=O)[C@H]3N(C(CO)C(C)C)C(=O)[C@@H]4C2C(=O)O1 (stereo not given in full) | 1.63 | 0.19 | 0.0406 | 0.422 | -0.311 | -0.464 | -0.408 | -0.2 | 1.09 | 0.178 (inactive)
27 | COC(=O)[C@@]1(Cc2ccc(F)cc2)[C@H]2c3cc(C(=O)N(C)C)n(CC4CC4)c3C[C@H]2CN1C(=O)c1ccccc1 | 1.54 | 1.21 | -0.0938 | 0.94 | 0.581 | -0.272 | 0.524 | -0.12 | 1.08 | 0.184 (inactive)
28 | CN(C)CCCNC(=O)[C@@]1(c2ccc([N+](=O)[O-])cc2)CC(=O)N(C2CCCCC2)[C@@H]1c1ccc(CO)cc1 | -0.0406 | 0.108 | -0.221 | 0.874 | 0.928 | -0.209 | 1.22 | 0.401 | -0.0351 | -0.0244 (inactive)
